# A selection: hits, their analogues and other compounds. The true share with any hit is near 1.9%.
# HTT aggregate: mutant huntingtin aggregation inhibition. 220,000 compounds, 1.1% hits. PC12 HttQ103-GFP aggregates, Acumen cytometry, 40 h. Potency, µM (doses to about 46.1 µM), without a hit: at the highest dose activity change, negative = inhibition, actives largely listed as inhibitors; note: % is set by controls: 0 for no effect and ±100 for the full control effect; nearly all actives have a fitted effect of over 60% in size
#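 Huntingtin Q103 exon 1–GFP aggregates in induced PC12 cells (100 nM tebufenozide) were quantified by cytometry from lysates, with compounds dosed in titration.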
# IMPase Li inh: membrane-permeable IMPase blocker, potentiated with lithium. 210,000 compounds, 0.35% hits. Potency, µM (titrated, usually from 59.4 µM), for inactives: top-dose activity, negative = IMPase inhibition, usual class: inhibitors. CHO-M1 cells, IP1 TR-FRET (IP-One), carbachol + lithium. AID 1457;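 note: IP1 builds up when IMPase is blocked and the TR-FRET signal falls; plate controls were basal vehicle for no effect and high inhibitor control for full effect; nearly all actives have a fitted effect of over 50% in size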
#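 Test compounds were applied to CHO-M1 cells previously cultured for 16–30 h at 2000 per well. A small lithium amount accompanied them; after 30 min at 37C, IP1 was quantified by TR-FRET.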
# NPSR antagonist: blocks cAMP signaling of the human neuropeptide S receptor. AID 1461. Q6W5P4. CHO-NPSR cells, cAMP TR-FRET, antagonist mode. 220,000 compounds, 1% hits. Potency, µM (top dose mostly 38.3 µM), inactives show at the top dose activity change, negative = inhibition, usual class: inhibitors; note: % is set by controls: 0 for no effect and ±100 for the full control effect; nearly all actives have a fitted effect of over 50% in size
# Target sequence (Q6W5P4 whole entry, looked up): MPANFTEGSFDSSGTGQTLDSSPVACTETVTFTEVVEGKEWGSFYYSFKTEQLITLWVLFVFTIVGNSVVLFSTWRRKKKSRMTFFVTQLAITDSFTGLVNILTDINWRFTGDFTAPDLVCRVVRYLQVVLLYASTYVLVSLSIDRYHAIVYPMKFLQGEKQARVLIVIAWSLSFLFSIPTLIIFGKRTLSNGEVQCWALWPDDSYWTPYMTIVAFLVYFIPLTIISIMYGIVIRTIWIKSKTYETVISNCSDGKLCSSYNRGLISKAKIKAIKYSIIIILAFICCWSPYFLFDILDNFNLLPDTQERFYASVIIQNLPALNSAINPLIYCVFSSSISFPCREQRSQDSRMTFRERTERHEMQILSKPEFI
# HTT ATP protect: Huntington cell model cytoprotection by ATP luminescence. PC12 HTT-Q103 induced, cytoprotection, ATP luminescence, 40 h. Potency, µM (highest dose often 56.4 µM), inactives show cytoprotection (ATP increase), hits mostly activators. 230,000 compounds, 0.14% hits; note: % of control where 0% means no effect; nearly all actives have a fitted effect of over 45% in size
#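 Cells were plated at 1500 per well in phenol red-free DMEM with 5% equine and 5% calf serum. Tebufenozide (100 nM final) and compounds were added, then ATPlite reagent, and luminescence was read.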
# ERK EGF inh: blocks ERK signaling stimulated by EGF | Potency, µM (doses to about 11.5 µM), for inactives: at the highest dose activity change, negative = inhibition, actives largely listed as inhibitors | 130,000 compounds, 0.41% hits | HEK293-V1b, EGF-stimulated phospho-ERK AlphaScreen;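 note: plate controls were stimulated vehicle wells for no effect and unstimulated vehicle basal for full effect; nearly all actives have a fitted effect of over 55% in size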
#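 Stably V1b-transfected HEK293 cells; 30 min compound, then EGF 25 nM final for 5 min at 37C; 10 min lysis; phospho-ERK by AlphaScreen after 5 hr beads at room temperature.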
# Starred values were filed as active, the others as inactive; ? = inconclusive; . = no result shown; ! = a repeat was not active; [ ] = remark or other dose. Calls come from the whole dose curve; as a rule, active = well fitted curve in the direction sought with a large enough effect; inconclusive = small, poorly fitted or top-dose-only effect, or another doubt; inactive = no such curve, though single readings can be large; an effect the other way counts as inactive or inconclusive. Potency is the fitted concentration of half-maximal effect.
SMILES,HTT aggregate,IMPase Li inh,NPSR antagonist,HTT ATP protect,ERK EGF inh
O=C(/C=C/c1cccc([N+](=O)[O-])c1)c1ccccc1,.,0%,.,20%,-8%
COc1cccc2c1[C@@H]1CN(CCCCn3c(=O)[nH]c4c(sc5ncc(-c6ccccc6)nc54)c3=O)C[C@H]1CO2,.,.,.,7%[1.9 µM],.
Cc1ccc2nc(NC(=O)c3ccco3)sc2c1,-14%,-8%[38.3 µM],-11%[46.1 µM],-135%,.
O=C(NCCN1CCN(c2ccccc2)CC1)c1ccc2c(c1)[nH]c(=S)n1c3ccccc3nc21,-5%,10µM*,-25%,-26%,-14%
CCOc1ccc(C2Nc3ccc4ccccc4c3-c3c2c(=O)oc2ccccc32)cc1 (centres undefined),-2%,5%[38.3 µM],10µM*,-43%,.
O=C(Nc1ccsc1C(=O)NC1CCCCC1)c1ccc(F)cc1,-24%,28µM*,-10%[46.1 µM],-31%,.
CC(Oc1ccc(Br)cc1)c1nc2c3ccccc3nc(=S)n2[nH]1 (centres undefined),8.9µM*,8%,-39%,-70%,?
COc1ccc(-c2nc3c(c4c2C[C@H](c2ccccc2)OC4)CN(S(=O)(=O)c2ccc(Cl)c4nonc24)CC3)c(C)c1,.,3%,.,-5%[10 µM],.
S=C(Nc1ccc(Nc2ccccc2)cc1)Nc1ccccn1,3%[9.22 µM],14%,-41%,-52%,12%
Cc1cc(NC(=O)CCCS(=O)(=O)c2nc(-c3cccs3)cc(C(F)(F)F)n2)no1,10µM*,?,?,-88%,.
NS(=O)(=O)c1ccc(NC(=O)c2ccc(-c3ccccc3)cc2)cc1,18%,8.9µM*,-38%,-2%[10 µM],5%
COc1cc([C@H](O)CO)ccc1O,.,.,.,5%[1.9 µM],.
CSc1cc2c(cc1C(F)(F)F)N(C(=O)Nc1cccnc1)CC2,.,12%,.,-42%,4%
COc1ccc(N/C=C2/CCCCC2=O)cc1,6%,39%[38.3 µM],3%[46.1 µM],20µM*,.
N#CC1=C2SCN(c3ccccc3)CN2C(=O)CC1c1cccs1 (centres undefined),13%,28µM*,-16%[46.1 µM],-7%,.
CC(=O)[C@]1(O)CC[C@@H]2[C@H]3C[C@@H](C)C4=CC(=O)CC[C@@]4(C)C3[C@@H](O)C[C@]21C (some centres undefined),.,3%,.,.,.
Brc1ccc(CSc2nnc(-c3ccccn3)n2Cc2ccco2)cc1,-13%,-1%[38.3 µM],11%[46.1 µM],11%[0.074 µM],.
CNCC(=O)NCC(=O)N[C@@H](Cc1ccccc1)C(=O)N[C@@H](CC(C)C)C(=O)O,.,-5%,.,-14%,.
COc1cccc(C(=O)N(Cc2nc(-c3ccc(C)cc3)no2)C(C)C)c1,-2%,20%,-13%[46.1 µM],17%[0.074 µM],.
O=C(O)CSc1ncnc2c1oc1ccccc12,-9%,.,-18%[46.1 µM],-13%,.
O=C(c1cncc(Br)c1)N1CCc2ccccc2C1,10µM*,23%[38.3 µM],3%[46.1 µM],14%[10 µM],.
COC(=O)c1cc(NC(=O)c2c(Cl)nc3sccn23)cc(C(=O)OC)c1,5%,11µM*,3%[7.67 µM],-5%,.
O=[N+]([O-])c1cccc(S(=O)(=O)Nc2nc3ccccc3nc2Nc2cccc(S(=O)(=O)N3CCCCC3)c2)c1,?,21%,6.3µM*,39%[10 µM],13%
CCCC(Oc1ccc(Br)cc1)c1nc2c3cc(OC)c(OC)cc3nc(=S)n2[nH]1 (centres undefined),?,8%,-45%,?,?
O=C(Nc1nc(NC(=O)c2ccco2)n(-c2ccccc2)n1)c1ccccc1,?,14%[38.3 µM],?,4µM*,.
SMILES,HTT aggregate,IMPase Li inh,NPSR antagonist,HTT ATP protect,ERK EGF inh
CCN(CC)Cc1c(O)ccc2c(=O)c(-c3ccc4c(c3)OCCO4)coc12,11µM*,12%,-5%[46.1 µM],12%[10 µM],.
COc1cc2c(cc1OC)[C@@H]1CC(=O)[C@@H](CC(C)C)CN1CC2,.,5%,.,-49%,1%
COc1ccccc1CNc1nc(-c2ccoc2)nc2ccccc12,.,3%,.,-78%,.
COc1cc2cc(Br)cc(Br)c2nc1C,-30%,13µM*,?,-1%,.
CCNC(=O)[C@H]1O[C@H](n2cnc3c(N)nc(NCCc4ccc(CCC(=O)O)cc4)nc32)[C@@H](O)[C@@H]1O,.,4%,.,-6%,0%
Cc1cc(C)nc(Sc2ncnc(N)c2[N+](=O)[O-])n1,10µM*,2%,-19%,4%[10 µM],-11%
CCCCCCCC/C=C\CCCCCCCC(=O)NC(C)C(=O)O (centres undefined),.,16%,.,-3%,0%
CC[C@@H](C)[C@H](NC(=O)OC(C)(C)C)c1nnc(S(=O)(=O)Cc2cc(C)ccc2C)o1,?,.,10µM*,?,.
COc1ccc(-c2nn(-c3ccccc3)cc2/C=N/NC(=O)c2ccc(Br)o2)cc1,3.5µM*,18%[38.3 µM],6.3µM*,-40%,.
CC(C)(C)c1ccc([C@@H](O)CCCN2CCC(C(O)(c3ccccc3)c3ccccc3)CC2)cc1,.,5%,.,?,21%[25.7 µM]
CC(=O)OCC1OC(C#Cc2ccccc2)C=CC1O (centres undefined),.,.,.,7%[10 µM],.
CO[C@]1(C2=NCCN2)COc2ccccc2O1,.,4%,.,?,-6%
Cn1cccc1/C=N/N1CCN(Cc2cccc3ccccc23)CC1,9%[9.22 µM],.,-13%,3%[10 µM],18µM*
COc1ccc(-c2cc(C(=O)O)c3ccccc3n2)c(OC)c1,20%,0%[38.3 µM],0%[46.1 µM],-11%,.
COc1ccc(CCN2C(=S)NC3CC2(C)Oc2ccc([N+](=O)[O-])cc23)cc1OC (centres undefined),10µM*,9%[38.3 µM],-25%[46.1 µM],-81%,.
COc1ccc(Cl)c(N2CCN(CCCNC(=O)Nc3ccc(C)cc3)CC2)c1,35µM*,34%[38.3 µM],-6%[46.1 µM],-35%,.
N#CC1=C(N)Oc2n[nH]c(-c3ccccc3)c2C12C(=O)Nc1ccccc12 (centres undefined),17%,26%[38.3 µM],-7%[46.1 µM],-23%[10 µM],.
CCN(C(=O)CC(C)C)c1nnc(Cn2nnc3ccccc32)s1,-27%,10%,7%,0.89µM*,2%
COC(=O)CNc1n[nH]c(=S)[nH]c1=O,-6%,11µM*,-2%[46.1 µM],-20%,.
CCCCOc1ccccc1NC(=O)c1scc2c1OCCO2,13µM*,14%,-58%,-49%,-3%
CCOc1ccc(OCC)c(NC(=O)c2[nH]c(C)c(C(C)=O)c2C)c1,8%,7.1µM*,11%[46.1 µM],13%,.
OCC1OC(n2cnc3c(Cl)ncnc32)C(O)C1O (centres undefined),.,-2%,.,.,27%
O=C(Nc1nnc(-c2ccncc2)o1)c1ccc(Br)s1,11µM*,-10%,-17%,-110%,-2%
CCCCc1ccc(-c2csc(/C(C#N)=C\c3ccc(C)o3)n2)cc1,7%,16%[38.3 µM],-4%[46.1 µM],-11%,.
COc1ccc2[nH]c3c(Cl)ncnc3c2c1,-13%,.,28%[46.1 µM],-12%[10 µM],.
CC(C)OC(=O)NC(C)(C)COC(=O)Nc1cccc(Cl)c1,1%,7%,8%[46.1 µM],-2%[10 µM],-16%
CCOc1ccc(NC(=O)Nc2ccc3nsnc3c2)cc1,-21%,1%,-10%,-20%,-1%

# From PubChem
